# Data published in article PMC7862700, “An all-to-all approach to the identification of sequence-specific readers for epigenetic DNA modifications on cytosine”.
# Columns and labels:
# Test in all cases: DAPPL (digital affinity profiling via proximity ligation, sequencing); 10 mM Tris-HCl pH 7.5, 50 mM NaCl, 1 mM DTT, 4% glycerol, room temperature, 30 min; GST-TFs on glutathione beads, 16-mer random dsDNA library, 0.1% formaldehyde crosslink after washing; high values mean tight binding
# FLI1 = molecular target: T1, FLI1 (Homo sapiens, UniProt Q01543 1-452); conditions: protein: recombinant; tags: N-terminal GST; dsDNA, one strand shown
# T1 sequence: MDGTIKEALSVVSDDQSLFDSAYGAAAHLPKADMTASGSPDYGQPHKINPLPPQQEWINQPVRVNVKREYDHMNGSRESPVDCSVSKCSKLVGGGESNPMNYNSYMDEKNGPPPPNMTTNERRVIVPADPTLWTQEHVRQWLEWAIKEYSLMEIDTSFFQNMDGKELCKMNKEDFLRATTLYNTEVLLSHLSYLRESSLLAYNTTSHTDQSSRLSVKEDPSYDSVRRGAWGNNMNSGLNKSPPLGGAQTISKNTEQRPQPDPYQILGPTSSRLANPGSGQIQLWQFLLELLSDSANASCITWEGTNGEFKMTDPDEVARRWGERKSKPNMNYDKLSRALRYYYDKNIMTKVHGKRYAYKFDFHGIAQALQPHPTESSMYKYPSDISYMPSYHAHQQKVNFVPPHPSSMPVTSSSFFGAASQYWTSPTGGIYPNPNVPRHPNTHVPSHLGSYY
# Outline: (§1)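 GST fusions of human transcription factors were expressed in yeast and captured with glutathione beads. Once given DNA barcodes and pooled alongside a tag-only sample, they were incubated for 30 min at room temperature with 200 nmole of a random double-stranded 16-mer DNA library in Tris/NaCl/DTT/glycerol buffer, then washed, crosslinked (0.1% formaldehyde), proximity-ligated, PCR-amplified and sequenced on an Illumina NextSeq500. The binding signal of each hexamer is its read frequency for a factor divided by its frequency for the tag-only sample.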
# ELK1 = molecular target: T2, ELK1 (Homo sapiens, UniProt P19419 1-428); conditions: protein: recombinant; tags: N-terminal GST; dsDNA, one strand shown
# T2 sequence: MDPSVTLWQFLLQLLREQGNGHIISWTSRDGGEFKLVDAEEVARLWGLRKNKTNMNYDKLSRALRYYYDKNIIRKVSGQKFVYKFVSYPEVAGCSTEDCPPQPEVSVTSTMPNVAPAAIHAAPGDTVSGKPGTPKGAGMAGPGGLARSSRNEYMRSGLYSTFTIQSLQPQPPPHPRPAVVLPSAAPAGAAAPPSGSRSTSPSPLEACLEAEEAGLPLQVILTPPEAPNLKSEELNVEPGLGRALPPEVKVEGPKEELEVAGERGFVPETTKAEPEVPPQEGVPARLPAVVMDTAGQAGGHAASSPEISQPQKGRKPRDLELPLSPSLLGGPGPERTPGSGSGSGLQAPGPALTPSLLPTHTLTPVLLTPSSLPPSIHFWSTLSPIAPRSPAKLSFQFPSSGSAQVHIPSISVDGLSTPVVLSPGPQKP
# Outline: as §1
# GABPA = molecular target: T3, GABPA (Homo sapiens, UniProt Q06546 1-454); conditions: protein: recombinant; tags: N-terminal GST; dsDNA, one strand shown
# T3 sequence: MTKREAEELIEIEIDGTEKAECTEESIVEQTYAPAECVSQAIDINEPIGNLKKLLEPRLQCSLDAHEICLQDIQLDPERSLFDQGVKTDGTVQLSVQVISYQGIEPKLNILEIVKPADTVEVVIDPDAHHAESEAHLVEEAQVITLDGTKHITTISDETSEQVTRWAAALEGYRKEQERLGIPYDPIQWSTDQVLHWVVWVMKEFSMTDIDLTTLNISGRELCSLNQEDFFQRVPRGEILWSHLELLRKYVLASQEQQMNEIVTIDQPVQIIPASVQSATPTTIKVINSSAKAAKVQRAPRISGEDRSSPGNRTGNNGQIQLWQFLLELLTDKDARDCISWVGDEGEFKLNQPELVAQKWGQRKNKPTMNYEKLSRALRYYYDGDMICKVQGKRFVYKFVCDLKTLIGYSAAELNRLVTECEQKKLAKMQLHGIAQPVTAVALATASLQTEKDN
# Outline: as §1
# ERG = molecular target: T4, ERG (Homo sapiens, UniProt P11308 1-479); conditions: protein: recombinant; tags: N-terminal GST; dsDNA, one strand shown
# T4 sequence: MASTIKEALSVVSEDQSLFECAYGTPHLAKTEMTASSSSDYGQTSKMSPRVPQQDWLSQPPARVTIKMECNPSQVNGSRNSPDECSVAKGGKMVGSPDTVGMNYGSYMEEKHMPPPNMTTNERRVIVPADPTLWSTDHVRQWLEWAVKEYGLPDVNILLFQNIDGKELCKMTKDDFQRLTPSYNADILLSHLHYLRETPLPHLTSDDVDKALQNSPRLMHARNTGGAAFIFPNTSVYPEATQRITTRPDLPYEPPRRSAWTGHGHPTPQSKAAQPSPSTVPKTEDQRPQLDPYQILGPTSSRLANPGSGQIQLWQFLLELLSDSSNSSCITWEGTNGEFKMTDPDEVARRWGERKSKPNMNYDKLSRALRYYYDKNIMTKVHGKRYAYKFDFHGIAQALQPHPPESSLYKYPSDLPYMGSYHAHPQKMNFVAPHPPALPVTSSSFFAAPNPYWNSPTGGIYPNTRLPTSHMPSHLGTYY
# Outline: as §1
# ELF1 = ELF1 (Homo sapiens, UniProt P32519 1-619); conditions: protein: recombinant; tags: N-terminal GST; dsDNA, one strand shown
# Outline: as §1
# EHF = molecular target: T5, EHF (Homo sapiens, UniProt Q9NZC4 1-300); conditions: protein: recombinant; tags: N-terminal GST; dsDNA, one strand shown
# T5 sequence: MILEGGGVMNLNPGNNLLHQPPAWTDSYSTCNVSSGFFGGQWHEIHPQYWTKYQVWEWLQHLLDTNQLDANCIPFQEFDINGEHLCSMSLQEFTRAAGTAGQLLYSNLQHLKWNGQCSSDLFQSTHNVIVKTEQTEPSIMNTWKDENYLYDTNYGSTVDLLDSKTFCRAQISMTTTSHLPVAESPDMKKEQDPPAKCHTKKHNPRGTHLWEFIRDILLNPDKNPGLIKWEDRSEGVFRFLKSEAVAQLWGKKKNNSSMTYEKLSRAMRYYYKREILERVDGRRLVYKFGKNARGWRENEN
# Outline: as §1
# SPI1 = SPI1 (Homo sapiens, UniProt P17947 1-270); conditions: protein: recombinant; tags: N-terminal GST; dsDNA, one strand shown
# Outline: as §1
# SPIB = SPIB (Homo sapiens, UniProt Q01892 1-262); conditions: protein: recombinant; tags: N-terminal GST; dsDNA, one strand shown
# Outline: as §1
# ELK3 = molecular target: T6, ELK3 (Homo sapiens, UniProt P41970 1-407); conditions: protein: recombinant; tags: N-terminal GST; dsDNA, one strand shown
# T6 sequence: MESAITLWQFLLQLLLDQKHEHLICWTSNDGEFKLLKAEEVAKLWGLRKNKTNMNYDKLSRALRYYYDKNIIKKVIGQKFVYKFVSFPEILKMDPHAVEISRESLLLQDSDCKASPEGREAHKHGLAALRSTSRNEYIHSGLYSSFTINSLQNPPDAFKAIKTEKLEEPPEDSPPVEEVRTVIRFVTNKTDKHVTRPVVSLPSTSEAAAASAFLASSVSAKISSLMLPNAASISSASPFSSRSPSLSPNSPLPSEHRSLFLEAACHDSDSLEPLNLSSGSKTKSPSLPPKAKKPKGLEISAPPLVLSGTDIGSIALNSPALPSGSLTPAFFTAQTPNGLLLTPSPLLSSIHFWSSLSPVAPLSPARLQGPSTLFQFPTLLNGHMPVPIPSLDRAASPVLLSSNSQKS
# Outline: as §1
# FEV = molecular target: T7, FEV (Homo sapiens, UniProt Q99581 1-238); conditions: protein: recombinant; tags: N-terminal GST; dsDNA, one strand shown
# T7 sequence: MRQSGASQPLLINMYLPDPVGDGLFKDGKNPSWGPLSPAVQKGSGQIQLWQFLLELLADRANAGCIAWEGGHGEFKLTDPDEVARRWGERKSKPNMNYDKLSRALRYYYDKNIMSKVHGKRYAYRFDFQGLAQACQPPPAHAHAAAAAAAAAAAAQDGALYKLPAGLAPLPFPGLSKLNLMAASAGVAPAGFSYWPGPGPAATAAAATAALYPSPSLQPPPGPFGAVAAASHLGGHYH
# Outline: as §1
# ETV5 = ETV5 (Homo sapiens, UniProt P41161 1-510); conditions: protein: recombinant; tags: N-terminal GST; dsDNA, one strand shown
# Outline: as §1
# HSF1 = HSF1 (Homo sapiens, UniProt Q00613 1-529); conditions: protein: recombinant; tags: N-terminal GST; chain copies: 3; dsDNA, one strand shown
# Outline: as §1
# SPIC = molecular target: T8, SPIC (Homo sapiens, UniProt Q8N5J4 1-248); conditions: protein: recombinant; tags: N-terminal GST; dsDNA, one strand shown
# T8 sequence: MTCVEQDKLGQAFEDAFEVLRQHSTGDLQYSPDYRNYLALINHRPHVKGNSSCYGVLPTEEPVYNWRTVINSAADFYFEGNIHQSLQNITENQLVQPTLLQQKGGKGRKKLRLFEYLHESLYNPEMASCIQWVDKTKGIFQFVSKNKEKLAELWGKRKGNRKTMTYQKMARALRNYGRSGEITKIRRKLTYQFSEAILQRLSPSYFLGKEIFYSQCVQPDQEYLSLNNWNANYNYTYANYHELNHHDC
# Outline: as §1
# ELF4 = ELF4 (Homo sapiens, UniProt Q99607 1-663); conditions: protein: recombinant; tags: N-terminal GST; dsDNA, one strand shown
# Outline: as §1
# ELK4 = molecular target: T9, ELK4 (Homo sapiens, UniProt P28324-2 1-405); conditions: protein: recombinant; tags: N-terminal GST; dsDNA, one strand shown
# T9 sequence: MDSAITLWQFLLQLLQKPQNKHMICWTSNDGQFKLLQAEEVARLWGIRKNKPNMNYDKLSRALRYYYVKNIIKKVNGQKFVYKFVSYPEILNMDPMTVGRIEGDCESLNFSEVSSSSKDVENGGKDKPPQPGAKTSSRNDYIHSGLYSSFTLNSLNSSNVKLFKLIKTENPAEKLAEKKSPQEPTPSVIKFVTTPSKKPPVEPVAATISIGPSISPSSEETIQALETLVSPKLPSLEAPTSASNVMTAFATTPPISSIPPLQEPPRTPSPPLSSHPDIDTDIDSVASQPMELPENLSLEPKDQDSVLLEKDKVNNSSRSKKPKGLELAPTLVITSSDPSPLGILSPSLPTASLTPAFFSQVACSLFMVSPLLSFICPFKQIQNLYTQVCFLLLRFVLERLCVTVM
# Outline: as §1
# ETV2 = molecular target: T10, ETV2 (Homo sapiens, UniProt O00321 1-342); conditions: protein: recombinant; tags: N-terminal GST; dsDNA, one strand shown
# T10 sequence: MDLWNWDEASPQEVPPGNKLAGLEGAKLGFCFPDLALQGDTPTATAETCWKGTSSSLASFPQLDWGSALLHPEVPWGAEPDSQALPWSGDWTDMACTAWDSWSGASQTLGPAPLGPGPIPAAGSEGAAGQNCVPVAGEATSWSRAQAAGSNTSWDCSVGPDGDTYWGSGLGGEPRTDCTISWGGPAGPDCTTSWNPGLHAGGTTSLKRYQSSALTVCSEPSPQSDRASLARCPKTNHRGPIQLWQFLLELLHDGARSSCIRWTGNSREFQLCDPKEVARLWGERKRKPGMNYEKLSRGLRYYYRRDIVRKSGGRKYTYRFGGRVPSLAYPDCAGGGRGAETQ
# Outline: as §1
# ELF3 = molecular target: T11, ELF3 (Homo sapiens, UniProt P78545 1-371); conditions: protein: recombinant; tags: N-terminal GST; dsDNA, one strand shown
# T11 sequence: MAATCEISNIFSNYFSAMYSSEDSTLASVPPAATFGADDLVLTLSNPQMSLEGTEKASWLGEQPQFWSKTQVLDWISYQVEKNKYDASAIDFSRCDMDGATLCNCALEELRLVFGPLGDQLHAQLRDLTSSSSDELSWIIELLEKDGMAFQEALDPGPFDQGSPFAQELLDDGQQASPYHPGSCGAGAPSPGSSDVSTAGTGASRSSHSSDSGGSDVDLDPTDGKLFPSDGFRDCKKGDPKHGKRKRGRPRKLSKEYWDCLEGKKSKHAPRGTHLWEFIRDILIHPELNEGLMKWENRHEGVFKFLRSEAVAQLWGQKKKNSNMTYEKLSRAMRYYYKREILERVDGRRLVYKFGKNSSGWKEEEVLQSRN
# Outline: as §1
# CRX = CRX (Homo sapiens, UniProt O43186 1-299); conditions: protein: recombinant; tags: N-terminal GST; dsDNA, one strand shown
# Outline: as §1
# ETV1 = ETV1 (Homo sapiens, UniProt P50549 1-477); conditions: protein: recombinant; tags: N-terminal GST; dsDNA, one strand shown
# Outline: as §1
# ETV5, sequence (P41161 whole entry): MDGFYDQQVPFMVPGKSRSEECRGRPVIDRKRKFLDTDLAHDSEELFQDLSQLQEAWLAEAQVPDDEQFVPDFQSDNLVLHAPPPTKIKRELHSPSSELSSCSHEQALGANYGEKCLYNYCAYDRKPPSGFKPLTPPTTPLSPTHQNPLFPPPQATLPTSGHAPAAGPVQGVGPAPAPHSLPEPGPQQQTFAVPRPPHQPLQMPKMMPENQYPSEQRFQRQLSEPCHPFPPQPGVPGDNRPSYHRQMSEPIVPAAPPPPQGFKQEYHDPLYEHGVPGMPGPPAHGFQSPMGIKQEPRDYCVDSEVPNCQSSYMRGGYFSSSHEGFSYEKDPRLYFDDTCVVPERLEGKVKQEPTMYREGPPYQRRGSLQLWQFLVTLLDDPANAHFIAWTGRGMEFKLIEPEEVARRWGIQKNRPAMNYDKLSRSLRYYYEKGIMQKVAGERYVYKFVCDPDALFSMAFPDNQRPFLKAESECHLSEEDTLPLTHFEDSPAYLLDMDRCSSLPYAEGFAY
# HSF1, sequence (Q00613 whole entry): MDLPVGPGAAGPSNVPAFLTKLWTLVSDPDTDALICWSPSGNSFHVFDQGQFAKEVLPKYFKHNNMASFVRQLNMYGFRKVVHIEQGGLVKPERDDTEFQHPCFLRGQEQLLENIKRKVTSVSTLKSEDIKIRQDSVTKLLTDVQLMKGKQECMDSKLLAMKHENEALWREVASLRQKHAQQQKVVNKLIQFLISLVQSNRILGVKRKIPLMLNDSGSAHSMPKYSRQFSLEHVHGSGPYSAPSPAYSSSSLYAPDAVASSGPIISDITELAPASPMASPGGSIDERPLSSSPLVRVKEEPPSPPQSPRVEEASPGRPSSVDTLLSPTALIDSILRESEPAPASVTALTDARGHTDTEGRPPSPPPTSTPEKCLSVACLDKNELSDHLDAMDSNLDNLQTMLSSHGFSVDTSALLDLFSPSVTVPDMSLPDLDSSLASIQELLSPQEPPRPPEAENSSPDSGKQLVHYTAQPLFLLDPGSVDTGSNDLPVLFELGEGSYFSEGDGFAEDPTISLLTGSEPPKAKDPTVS
# ELF4, sequence (Q99607 whole entry): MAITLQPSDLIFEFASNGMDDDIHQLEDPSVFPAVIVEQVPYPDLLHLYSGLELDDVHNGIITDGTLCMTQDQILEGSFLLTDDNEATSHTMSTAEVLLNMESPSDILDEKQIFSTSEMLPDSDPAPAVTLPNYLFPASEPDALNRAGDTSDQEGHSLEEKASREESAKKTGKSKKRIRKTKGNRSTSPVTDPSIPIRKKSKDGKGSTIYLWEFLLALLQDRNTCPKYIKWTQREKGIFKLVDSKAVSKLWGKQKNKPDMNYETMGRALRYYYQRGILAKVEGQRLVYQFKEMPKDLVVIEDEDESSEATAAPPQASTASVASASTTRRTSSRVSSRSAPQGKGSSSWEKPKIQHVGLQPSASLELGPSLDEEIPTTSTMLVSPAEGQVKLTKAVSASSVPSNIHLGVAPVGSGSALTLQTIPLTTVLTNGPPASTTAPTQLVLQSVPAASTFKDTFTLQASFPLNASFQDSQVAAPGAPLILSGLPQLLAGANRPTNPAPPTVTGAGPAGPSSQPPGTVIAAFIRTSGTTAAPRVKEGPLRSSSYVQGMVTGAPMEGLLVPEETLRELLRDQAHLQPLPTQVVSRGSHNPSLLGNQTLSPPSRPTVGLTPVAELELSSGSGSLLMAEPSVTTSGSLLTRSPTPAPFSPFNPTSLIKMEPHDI
# ELF1, sequence (P32519 whole entry): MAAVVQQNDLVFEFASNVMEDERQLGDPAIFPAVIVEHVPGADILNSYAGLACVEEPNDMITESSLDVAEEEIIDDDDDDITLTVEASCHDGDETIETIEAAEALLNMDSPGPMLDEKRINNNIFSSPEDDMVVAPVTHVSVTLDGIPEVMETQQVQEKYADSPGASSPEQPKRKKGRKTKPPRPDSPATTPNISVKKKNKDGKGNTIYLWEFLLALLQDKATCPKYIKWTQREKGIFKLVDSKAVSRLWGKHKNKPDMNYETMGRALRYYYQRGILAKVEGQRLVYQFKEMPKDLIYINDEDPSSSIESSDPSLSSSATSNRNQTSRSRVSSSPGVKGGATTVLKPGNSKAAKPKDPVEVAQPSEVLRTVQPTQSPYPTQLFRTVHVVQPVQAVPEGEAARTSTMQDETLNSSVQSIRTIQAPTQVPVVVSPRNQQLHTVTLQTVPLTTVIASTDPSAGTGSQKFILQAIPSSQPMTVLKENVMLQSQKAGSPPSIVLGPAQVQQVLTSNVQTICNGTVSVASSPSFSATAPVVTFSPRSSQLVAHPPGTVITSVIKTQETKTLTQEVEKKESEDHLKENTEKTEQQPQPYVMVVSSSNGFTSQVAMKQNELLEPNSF
# SPIB, sequence (Q01892 whole entry): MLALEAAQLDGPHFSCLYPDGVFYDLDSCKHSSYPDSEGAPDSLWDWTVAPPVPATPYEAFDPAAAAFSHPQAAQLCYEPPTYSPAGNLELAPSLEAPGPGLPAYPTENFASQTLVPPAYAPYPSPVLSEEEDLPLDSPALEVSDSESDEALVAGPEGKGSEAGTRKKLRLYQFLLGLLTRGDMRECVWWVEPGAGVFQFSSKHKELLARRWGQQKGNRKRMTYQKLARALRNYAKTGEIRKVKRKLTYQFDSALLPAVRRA
# ETV1, sequence (P50549 whole entry): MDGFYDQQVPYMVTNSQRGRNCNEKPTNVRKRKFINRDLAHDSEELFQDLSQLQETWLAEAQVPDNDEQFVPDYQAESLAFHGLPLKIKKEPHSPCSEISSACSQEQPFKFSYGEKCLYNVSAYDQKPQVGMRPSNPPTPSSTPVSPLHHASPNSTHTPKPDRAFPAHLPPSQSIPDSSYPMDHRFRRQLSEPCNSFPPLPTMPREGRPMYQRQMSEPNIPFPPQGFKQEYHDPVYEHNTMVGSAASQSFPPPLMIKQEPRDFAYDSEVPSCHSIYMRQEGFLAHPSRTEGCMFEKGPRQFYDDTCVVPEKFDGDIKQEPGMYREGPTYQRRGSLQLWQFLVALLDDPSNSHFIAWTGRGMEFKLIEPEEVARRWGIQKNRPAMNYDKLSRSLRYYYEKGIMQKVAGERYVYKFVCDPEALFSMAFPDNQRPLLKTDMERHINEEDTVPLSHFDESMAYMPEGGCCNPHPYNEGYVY
# CRX, sequence (O43186 whole entry): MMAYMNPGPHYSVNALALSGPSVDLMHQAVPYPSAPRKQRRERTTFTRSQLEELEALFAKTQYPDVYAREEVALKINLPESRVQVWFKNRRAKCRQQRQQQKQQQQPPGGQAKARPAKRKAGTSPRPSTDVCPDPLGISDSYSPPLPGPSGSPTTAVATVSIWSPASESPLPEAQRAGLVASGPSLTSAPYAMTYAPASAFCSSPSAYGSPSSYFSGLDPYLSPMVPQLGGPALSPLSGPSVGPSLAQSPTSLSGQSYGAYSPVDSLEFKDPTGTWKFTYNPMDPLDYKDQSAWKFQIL
sequence,measurement,setting,value
ACCTCC,binding signal,FLI1,"1.38 fold enrichment (6-mer frequency, TF over GST control)"
same,binding signal,ELK1,"1.42 fold enrichment (6-mer frequency, TF over GST control)"
same,binding signal,GABPA,"1.43 fold enrichment (6-mer frequency, TF over GST control)"
same,binding signal,ERG,"1.36 fold enrichment (6-mer frequency, TF over GST control)"
same,binding signal,ELF1,"1.44 fold enrichment (6-mer frequency, TF over GST control)"
same,binding signal,EHF,"1.31 fold enrichment (6-mer frequency, TF over GST control)"
same,binding signal,SPI1,"1.31 fold enrichment (6-mer frequency, TF over GST control)"
same,binding signal,SPIB,"1.4 fold enrichment (6-mer frequency, TF over GST control)"
same,binding signal,ELK3,"1.46 fold enrichment (6-mer frequency, TF over GST control)"
same,binding signal,FEV,"1.42 fold enrichment (6-mer frequency, TF over GST control)"
same,binding signal,ETV5,"1.43 fold enrichment (6-mer frequency, TF over GST control)"
same,binding signal,HSF1,"1.11 fold enrichment (6-mer frequency, TF over GST control)"
same,binding signal,SPIC,"1.45 fold enrichment (6-mer frequency, TF over GST control)"
same,binding signal,ELF4,"1.44 fold enrichment (6-mer frequency, TF over GST control)"
same,binding signal,ELK4,"1.45 fold enrichment (6-mer frequency, TF over GST control)"
same,binding signal,ETV2,"1.4 fold enrichment (6-mer frequency, TF over GST control)"
same,binding signal,ELF3,"1.14 fold enrichment (6-mer frequency, TF over GST control)"
same,binding signal,CRX,"1.08 fold enrichment (6-mer frequency, TF over GST control)"
same,binding signal,ETV1,"1.4 fold enrichment (6-mer frequency, TF over GST control)"
